PubChem BioAssay (NCATS)
Values joined by “and” are separate entries in the source; they are usually repeats but may differ in a detail not shown here. Equal entries are not always repeated. Inconclusive results are not listed. Active and inactive are the calls of the source. The call rests on the fitted dose curve; in most records, active means well fitted curve in the direction sought with a large enough effect; inconclusive means small, poorly fitted or top-dose-only effect, or another doubt; inactive means no such curve, though single readings can be large; an effect the other way counts as inactive or inconclusive.

Legend:
[1] = Viability qHTS for spleen associated tyrosine kinase inhibitor (SYKi) naive MV4-11 cells (AID 1963823); further: nearly all actives have a fitted effect of over 40% in size; further: potency means the concentration at half of the fitted maximal effect
How it was run: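 Compounds were dispensed acoustically onto plates, MV4-11 cells (SYKi-naive) added at 500 per well, and plates incubated 72 hr at 37 C. CellTiter-Glo was added and luminescence measured after 10 min.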

[2] = Viability qHTS for spleen associated tyrosine kinase inhibitor (SYKi) drug resistant MV4-11 cells (AID 1963824); further: nearly all actives have a fitted effect of over 35% in size; further: potency means the concentration at half of the fitted maximal effect
How it was run: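 SYK inhibitor-resistant MV4-11 AML cells, 500 per well, added to predispensed compounds and incubated 72 hr at 37 C, 5% CO2. Viability measured by CellTiter-Glo luminescence after 10 min at room temperature.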

[3] = Quantitative highthroughput screen to assess conditional lethalithy of NOMO1 cells grown in RPMI1640 with dialyzed fetal bovine serum (RPMI+ds) (AID 1963877); further: nearly all actives have a fitted effect of over 30% in size; further: potency means the concentration at half of the fitted maximal effect;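 on Viability: series mostly up to about 46 µM; 100% = DMSO control wells and 0% = empty wells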
How it was run: (§1)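 Each medium arm—HPLM with 10% dialyzed FBS, or RPMI1640 with 5 mM glucose and 10% untreated or dialyzed FBS—was screened against an 11-point, 3-fold compound titration for 48 h at 37 °C, with CellTiter-Glo luminescence as endpoint.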

[4] = Quantitative highthroughput screen to assess conditional lethalithy of NOMO1 cells grown in Human Plasma-Like Medium with dialyzed fetal bovine serum (HPLM+ds) (AID 1963878); further: nearly all actives have a fitted effect of over 35% in size; further: potency means the concentration at half of the fitted maximal effect;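 on Viability: 100% = DMSO wells and 0% = empty wells on each plate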
How it was run: as §1

[5] = Quantitative highthroughput screen to assess conditional lethalithy of P12 Ichikawa cells grown in Human Plasma-Like Medium with dialyzed fetal bovine serum (HPLM+ds) (AID 1963879); conditions: Potency: viability; further: nearly all actives have a fitted effect of over 35% in size; further: potency means the concentration at half of the fitted maximal effect; on Viability: series mostly up to about 46 µM
How it was run: as §1

[6] = Quantitative highthroughput screen to assess conditional lethalithy of P12 Ichikawa cells grown in RPMI1640 with dialyzed fetal bovine serum (RPMI+ds) (AID 1963880); conditions: Potency: P12-Ichikawa viability; further: nearly all actives have a fitted effect of over 35% in size; further: potency means the concentration at half of the fitted maximal effect;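 on Viability: 100% = DMSO wells and 0% = empty wells on each plate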
How it was run: as §1

[7] = Cellular viability qHTS for adrenocortical cancer (ACC) cell line SW-13 (AID 1963989); conditions: SW-13 ACC cells viability, CellTiter-Glo, 48 h; activity (max response): stronger effect = lower value; further: nearly all actives have a fitted effect of over 65% in size; further: potency means the concentration at half of the fitted maximal effect;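 on activity (max response): cells grown in serum-free medium with ITS supplement; on the % scale 0 is the no-effect control and ±100 the full control effect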
How it was run: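 48 h treatment, SW-13 in ITS/DMEM serum-free; doses up to 46 uM; readout CellTiter-Glo luminescence; curve fit four-parameter logistic.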

[8] = Cellular viability qHTS for adrenocortical cancer (ACC) cell line NCI-H295R (AID 1963990); further: nearly all actives have a fitted effect of over 60% in size; further: potency means the concentration at half of the fitted maximal effect
How it was run: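 Compound titrations (up to 46 uM final) are applied to NCI-H295R cultures for 48 h at 37C. Viable cell number is estimated by CellTiter-Glo signal, normalised to DMSO and doxorubicin controls.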

[9] = Quantitative highthroughput screen to assess conditional lethalithy of NOMO1 cells grown in RPMI1640 with untreated serum (RPMI+s) (AID 1963876); further: nearly all actives have a fitted effect of over 35% in size; further: potency means the concentration at half of the fitted maximal effect;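 on Viability: 100% = DMSO wells and 0% = empty wells without cells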
How it was run: as §1

[10] = Quantitative highthroughput screen to assess conditional lethalithy of SEM cells grown in RPMI1640 with dialyzed fetal bovine serum (RPMI+ds) (AID 1963884); further: nearly all actives have a fitted effect of over 35% in size; further: potency means the concentration at half of the fitted maximal effect;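 on Viability: series mostly up to about 46 µM; 100% = DMSO control wells and 0% = empty wells without cells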
How it was run: as §1

[11] = Quantitative highthroughput screen to assess conditional lethalithy of P12 Ichikawa cells grown in RPMI1640 with untreated serum (RPMI+s) (AID 1963881); conditions: Potency: viability; further: nearly all actives have a fitted effect of over 35% in size; further: potency means the concentration at half of the fitted maximal effect;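 on Viability: series mostly up to about 46 µM; 100% = DMSO wells and 0% = empty wells without cells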
How it was run: as §1

[12] = Quantitative highthroughput screen to assess conditional lethalithy of SEM cells grown in Human Plasma-Like Medium with dialyzed fetal bovine serum (HPLM+ds) (AID 1963882)
How it was run: as §1

[13] = Quantitative highthroughput screen to assess conditional lethalithy of SEM cells grown in RPMI1640 with unreated serum (RPMI+s) (AID 1963883)
How it was run: as §1

C[C@@H]1Cc2c(Cl)cc(C(=O)N[C@@H](Cc3ccccc3)C(=O)O)c(O)c2C(=O)O1
active: Potency [1] 718 nM | Potency [2] 0.286 µM

CCOP(=O)(OCC)C(C)NC(=O)N(CCCl)N=O (stereo unspecified)
inactive: Potency [1] | Potency [3] | Potency [4] | Potency [5] | Potency [6] | activity (max response) [7] 3.2% | Potency [8]
active: Potency [2] 16.6 µM

Oc1ccc2[nH]cc(CCCCN3CC=C(c4ccccc4)CC3)c2c1
active: Potency [1] 8410 nM | Potency [2] 10.6 µM

COc1ccc(C(=O)c2c(C)n(CCN3CCOCC3)c3ccccc23)cc1
inactive: Potency [9] | Potency [4] | Potency [5] | Potency [10]
active: Potency [1] 26600 nM | Potency [2] 16.6 µM | Potency [8] 14600 nM

COc1cc(C(=O)O[C@H]2[C@@H]3C=CO[C@@H](O[C@@H]4O[C@H](CO)[C@@H](O)[C@H](O)[C@H]4O)[C@@H]3[C@@]3(CO)O[C@@H]23)ccc1O
inactive: Potency [1] | Potency [2]

NCC1(CC(=O)O)CCCCC1
inactive: Potency [1] | Potency [2] | Potency [3] | Potency [4] | Potency [5] | Potency [6] | activity (max response) [7] 12.5% and -5.41% | Potency [8]

CC(C)C(=O)O[C@H]1[C@@H]2[C@H](C)C(=O)O[C@@H]2C[C@@H](C)[C@@H]2C=CC(=O)[C@]21C
active: Potency [1] 3600 nM | Potency [2] 2.27 µM

CC[C@@]1(O)C(=O)OCc2c1cc1n(c2=O)Cc2cc3ccccc3nc2-1
active: Potency [1] 23.5 nM | Potency [2] 0.0235 µM | Potency [9] 74.3 nM | Potency [3] 66.2 nM | Potency [4] 66.2 nM | Potency [5] 29.6 nM | Potency [6] 20.9 nM | Potency [11] 23.5 nM | Potency [7] 126 nM

C[C@@H]1C(=O)O[C@H]2[C@H](O)[C@@]34[C@@H]5OC(=O)[C@@]3(O[C@@H]3OC(=O)[C@@H](O)[C@@]34[C@H](C(C)(C)C)[C@H]5O)[C@@]12O
inactive: Potency [1] | Potency [2]

CN[C@@H]1Cc2cccc3[nH]c(=O)n(c23)C1
inactive: Potency [1] | Potency [2] | Potency [9] | Potency [3] | Potency [4] | Potency [6] | activity (max response) [7] -9.99% | Potency [8]

CCC1(c2ccc(N)cc2)CCC(=O)NC1=O (stereo unspecified)
inactive: Potency [1] | Potency [2] | Potency [9] | Potency [3] | Potency [5] | activity (max response) [7] -1.13% and 5.11% | Potency [8]

CCc1c(C(=O)C(N)=O)c2c(OCC(=O)O)cccc2n1Cc1ccccc1
inactive: Potency [1] | Potency [2] | Potency [9] | Potency [4] | Potency [5] | Potency [12] | activity (max response) [7] -1.25% | Potency [8]

COC1=C[C@@H]2[C@@H]3Cc4ccc(OC)c(O)c4[C@]2(CCN3C)CC1=O
inactive: Potency [1] | Potency [3] | Potency [4] | Potency [6] | Potency [11] | Potency [12] | activity (max response) [7] -18.4% | Potency [8]
active: Potency [2] 18.6 µM

CC(C)C[C@H](CN)CC(=O)O
inactive: Potency [1] | Potency [2] | Potency [9] | Potency [3] | Potency [5] | Potency [6] | activity (max response) [7] 8.17% | Potency [8]

CCOc1ccccc1-n1c(C(C)N2CCN(C(=O)COc3ccc(Cl)cc3)CC2)nc2ccccc2c1=O (stereo unspecified)
active: Potency [1] 920 nM and 742 nM | Potency [2] 1.46 µM and 1.32 µM | Potency [9] 1320 nM | Potency [4] 741 nM | Potency [6] 1050 nM | Potency [8] 891 nM

Cc1ncc(OC[C@@]2(c3cccc(F)c3)C[C@H]2C(=O)Nc2ccc(F)cn2)c(C)n1
inactive: Potency [1] | Potency [2] | Potency [9] | Potency [3] | Potency [6] | activity (max response) [7] 7.8% | Potency [8]

Cc1[nH]nc2ccc(-c3cncc(OC[C@@H](N)Cc4c[nH]c5ccccc45)c3)cc12
active: Potency [1] 46.8 nM | Potency [2] 65.1 nM and 105 nM | Potency [9] 1180 nM | Potency [3] 743 nM | Potency [4] 526 nM | Potency [5] 1660 nM | Potency [10] 418 nM | Potency [7] 708 nM | Potency [8] 2240 nM

Cc1sc2c(c1C)C(c1ccc(Cl)cc1)=N[C@@H](CC(N)=O)c1nnc(C)n1-2
active: Potency [1] 83.3 nM | Potency [2] 82 nM and 83.3 nM

Nc1ccn(C[C@@H](CO)OCP(=O)(O)O)c(=O)n1
inactive: viability (% of control) [1] 57.6% [at 9.25 µM] | viability, % of control [2] 69.1% [at 9.25 µM]

Cc1cccc(C)c1NC(=O)CN1CCCC1=O
inactive: Potency [1] | Potency [2] | Potency [9] | Potency [3] | Potency [4] | Potency [6] | Potency [11] | activity (max response) [7] -5.06% and 4.95% | Potency [8]

COC[C@H]1OC(=O)c2coc3c2[C@@]1(C)C1=C(C3=O)C2CCC(=O)[C@@]2(C)C[C@H]1OC(C)=O (stereo partly specified)
inactive: Potency [9] | Potency [3] | Potency [4] | Potency [5] | Potency [13]
active: Potency [1] 14.6 µM and 3.32 µM | Potency [2] 16.4 µM and 3.72 µM

CN[C@H]1[C@H](O)[C@H](O[C@@H]2[C@@H](O)[C@H](O[C@H]3O[C@H]([C@H](C)O)[C@@H](O)[C@H](O)[C@H]3N)[C@@H](N)C[C@H]2N)OC[C@@]1(C)O
inactive: Potency [1] | Potency [2]
